Assay results published in PubChem BioAssay AID504832 (National Center for Advancing Translational Sciences (NCATS), 2011).
The whole screen tested about 310,000 compounds, of which about 18,000 (5.8%) were called active. About 22% were inconclusive and are not listed. The list comes from a sample in which actives are over-represented; it also holds similar structures and randomly drawn compounds. Entries that show only a call come without a potency. Values without a mark were called inactive. Calls follow the shape of the dose curve; as a rule, active = well fitted inhibition curve with a large enough effect; inconclusive = small, poorly fitted or top-dose-only effect, or another doubt; inactive = no such curve, though single readings can be large or run the other way.

Test: Primary qHTS for delayed death inhibitors of the malarial parasite plastid, 48 hour incubation
Conditions: P. falciparum luciferase growth in erythrocytes; series mostly up to 28.7 µM
Summary of the method: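 Here the parasites carry a stable luciferase gene and grow inside erythrocytes in Albumax-based RPMI medium with compound for one erythrocytic cycle. Activity is scored as loss of luminescent signal.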
Potency is read from the fitted curve at half-maximal effect.

Structure (SMILES) | Potency | activity change, negative = inhibition
CCOc1ccc2[nH]c(=O)c(CN(CCCO)S(=O)(=O)c3ccc(F)cc3)cc2c1 | inactive | –
Cc1onc(-c2ccccc2)c1C(=O)N1CCOCC1 | inactive | –
COc1ccc(/C=C/C(=O)c2ccc(OC)cc2O)cc1 | inactive | –
COc1ccc(C(=O)Nc2ccc(S(=O)(=O)NC(C)C)cc2)cc1 | inactive | –
NNC(=O)c1ccc(Cl)cc1Cl | inactive | –
Cc1nc(C)c(C(=O)N(c2ccc(C)c(C)c2)C(C(=O)NCc2ccco2)c2ccccc2)s1 (stereo not given) | 11.7 µM (active) | –
CCOC(=O)C1CCN(C(=O)Cn2cc(C#N)c3ccccc32)CC1 | inactive | –
COc1cccc2cc(C(=O)NCc3ccc(C)cc3)c(=N)oc12 | inactive | –
Cc1cc(C)cc(NS(=O)(=O)Cc2ccccc2)c1 | inactive | –
CCn1cc(C(=O)N[C@@H](C)C(=O)NCCO)c(=O)c2cc3c(cc21)OCO3 | inactive | –
COc1ccc(NCCc2ccccn2)cc1 | inactive | –
Cn1nnnc1SCC(=O)N1CCN(Cc2ccccc2)CC1 | inactive | –
COc1cc(CNc2ncn[nH]2)ccc1OCc1ccccc1C | inactive | –
CCN(CC)S(=O)(=O)c1ccc2[nH]c(=O)cc(C(=O)N(C)C3CCS(=O)(=O)C3)c2c1 (stereo not given) | inactive | –
CC(OC(=O)/C=C/c1ccccc1)C(=O)Nc1ccc(C(N)=O)cc1 (stereo not given) | inactive | –
Cn1nnnc1SCC(=O)Nc1nc2ccccc2s1 | inactive | –
COc1ccc(NC(=O)N2CCCC2C(=O)NCc2ccccc2Cl)cc1 (stereo not given) | inactive | –
O=C(NCC(=O)N1CCN(c2ccccc2F)CC1)c1cccs1 | inactive | –
COc1ccc(NC(=O)c2cnc(NS(=O)(=O)c3ccccc3)nc2)cc1 | inactive | –
CC(=O)c1cccc(NC(=O)c2cc(C)nn2-c2ccccc2)c1 | – | -2.83% [at 0.00184 µM]
CCOc1ccc(N2C(=O)CC(N(O)c3ccccc3)C2=O)cc1 (stereo not given) | inactive | –
CN(NS(=O)(=O)c1cccs1)c1ncc(C(F)(F)F)cc1Cl | inactive | –
Cc1ccc2c(c1)N(CC(=O)NCCc1ccc(Cl)cc1)C(=O)c1cccnc1O2 | inactive | –
O=C(CN1CCN(S(=O)(=O)c2ccc(F)cc2)CC1)Nc1ccccc1F | inactive | –
Cc1ccc(S(=O)(=O)N2CCCC(C(=O)N3CCN(C)CC3)C2)cc1 (stereo not given) | inactive | –
O=C(NCCN1CCOCC1)c1ccc(/C=C2\Sc3ccccc3N(Cc3ccc(F)cc3)C2=O)cc1 | 11.7 µM (active) | –
Cc1c(NC(=O)c2c([N+](=O)[O-])cnn2C)c(=O)n(-c2ccccc2)n1C | inactive | –

Structure (SMILES) | Potency | activity change, negative = inhibition
CCNS(=O)(=O)c1ccc(CCC(=O)N2CCN(c3cc(Cl)ccc3C)CC2)cc1 | inactive | –
CC(C)(C)n1nnnc1C(c1ccc2ncccc2c1)N1CCSCC1 (stereo not given) | 9.28 µM (active) | –
COc1ccc(N2CCN(C(=O)CN3C(=O)COc4ccccc43)CC2)cc1 | inactive | –
Nn1c(SCC(=O)Nc2nccs2)nnc1-c1ccco1 | inactive | –
Cc1cc([N+](=O)[O-])ccc1NC1CCCC1 | inactive | –
COC(=O)c1ccc(C(=O)OC)c(NC(=S)N2CCN(c3cc(Cl)ccc3C)CC2)c1 | inactive | –
COc1ccc(C(=O)CC(=O)c2ccc(C)cc2)c(O)c1 | inactive | –
O=C(Cc1ccc(Cl)c(Cl)c1)Nc1ccc(SC(F)F)cc1 | inactive | –
Cc1noc(C)c1CCC(=O)N1CCCC(CO)(Cc2ccccc2)C1 (stereo not given) | inactive | –
CCc1ccc(C(=O)N2CCN(S(=O)(=O)c3sc(C(=O)O)c(C)c3C(=O)O)CC2)cc1 | inactive | –
COc1cc(S(=O)(=O)Nc2ncn[nH]2)ccc1Cl | inactive | –
CSCCC(NC(=O)c1ccccc1)C(=O)N1CCCCCCC1 (stereo not given) | inactive | –
COc1ccc(NC(=O)C2CCN(S(=O)(=O)c3ccc4[nH]c(=O)oc4c3)CC2)c(OC)c1 | inactive | –
O=C(c1ccccc1F)N(Cc1ccccc1)Cc1ccccc1 | inactive | –
Cc1ccc(S(=O)(=O)Oc2ccc(/C=N/NC(=O)c3ccncc3)cc2)cc1 | inactive | –
Cc1ccc(OCC(=O)NCCCNC(=O)c2ccco2)cc1C | inactive | –
COc1ccc(C(=O)NC(=S)N2CCCCC2c2cccnc2)cc1OC (stereo not given) | inactive | –
Cc1ccc(C)c(S(=O)(=O)N2CCN(C(=O)Nc3ccccc3)CC2)c1 | inactive | –
COc1cc(/C=N/NC(=O)c2ccccc2)ccc1OS(=O)(=O)c1ccccc1 | 10.4 µM (active) | –
O=C(CN1CCCCC1)NC(=O)Nc1ccccc1F | inactive | –
Cc1cccc2[nH]c(CN(C)C(=O)C3CCC(=O)N(CCc4ccccc4)C3)nc12 (stereo not given) | inactive | –
O=C(CN(C(=O)CNC(=O)c1cccs1)c1cccc(F)c1)NC1CCCCC1 | inactive | –
CCCc1ccc(OCC(O)CN2CCN(CCO)CC2)cc1 (stereo not given) | inactive | –
Cc1ccc(C)c(NS(=O)(=O)c2c(C)[nH]c(C)c2C(=O)N2CCCCC2)c1 | inactive | –
Cn1nc(C(F)(F)F)c(-c2ccc(F)cc2)c1NC(=O)CSCC(=O)O | inactive | –
CCN1C(=O)c2cccc3c(S(=O)(=O)Nc4ccccc4O)ccc1c23 | inactive | –
Oc1ccccc1C1=NN(c2ccccc2)C(c2ccccc2)C1 (stereo not given) | 1.31 µM (active) | –

Structure (SMILES) | Potency | activity change, negative = inhibition
c1ccc(CCn2nnnc2CN2CCN(C3CCCC3)CC2)cc1 | inactive | –
CCn1c(SCc2ccccc2)nc2cc(OC)c(OC)cc2c1=O | 10.4 µM (active) | –
C/C(=N\NC(=S)NC(C)C)c1ccc(C(C)(C)C)cc1 | inactive | –
N#Cc1cc([N+](=O)[O-])ccc1NCC1CCCO1 (stereo not given) | inactive | –
CCCCn1c(CCCNC(=O)CC)nc2ccccc21 | inactive | –
COc1ccc(OCC(=O)Nc2cc(C)c(Cl)cc2OC)c([N+](=O)[O-])c1 | inactive | –
Brc1ccccc1/C=N/Nc1nc2ccccc2o1 | inactive | –
O=S(=O)(c1cccs1)N1CCN(Cc2ccccc2)CC1 | inactive | –
CCN(CC)C(=O)COc1coc(CN2CCN(Cc3ccccc3)CC2)cc1=O | inactive | –
COc1ccc(NC(=O)CC2SC(N3CCCCC3)=NC2=O)cc1OC (stereo not given) | inactive | –
COc1ccc(/C=N/Nc2nc(-c3ccc(C)cc3)c(C#N)c(=O)[nH]2)cc1 | inactive | –
Cc1ccc(Oc2nc(-c3ccccn3)nc3ccccc23)cc1 | 1.47 µM (active) | –
CCSc1nnc(NC(=O)Cc2ccccc2OC)s1 | inactive | –
CCOC(=O)C1C(c2ccc(O)cc2)NC(=O)NC1(O)C(F)(F)F (stereo not given) | inactive | –
O=c1oc(/C=C/c2ccccc2)nc2ccccc12 | inactive | –
O=C(Nc1c2c(nn1-c1cccc(Cl)c1)CS(=O)(=O)C2)c1cccs1 | inactive | –
COc1ccc(C(=O)C2CCCN(Cc3cccn3-c3ccccn3)C2)c(C)c1 (stereo not given) | 6.57 µM (active) | –
Nc1cc(N)nc(SCc2ccc(Cl)cc2)n1 | inactive | –
COc1ccc(C(=O)N2CCCC(C(=O)c3ccccc3OC)C2)cc1OC (stereo not given) | inactive | –
Cc1ccc2nc(SCC(=O)N3CC(C)OC(C)C3)nc(=O)n2c1 (stereo not given) | inactive | –
c1ccc(Cc2cc[n+](Cc3ccccc3)cc2)cc1 | 1.17 µM (active) | –
CC1CCN(S(=O)(=O)c2ccc3c(ccn3CC(=O)O)c2)CC1 | inactive | –
COC(=O)c1cc(NC(=O)c2nn(C)c(=O)c3ccccc23)cc(C(=O)OC)c1 | inactive | –
CCc1nc(NCCO)c(C#N)c2c1CCCC2 | inactive | –
O=C(NNc1c2ccccc2nc2ccccc12)c1cc2ccccc2cc1O | 11.7 µM (active) | –
Cc1cc(S(=O)(=O)NC2CCCC2)ccc1-n1cnnn1 | inactive | –
COc1ccccc1N(CC(=O)NC1CCCC1)C(=O)C1(C)CC(=O)N=C2C=CC(C)=CN21 (stereo not given) | inactive | –

Structure (SMILES) | Potency | activity change, negative = inhibition
Cc1cc(NC(=O)c2ccco2)c(=O)n(Cc2c(F)cccc2Cl)c1 | inactive | –
COc1ccc(CNC(=O)[C@H](Cc2c[nH]c3ccccc23)NC(C)=O)cc1OC | inactive | –
Cc1cccc(NC(=O)C2CCCN(C(=O)Nc3ccc(F)cc3)C2)c1C (stereo not given) | inactive | –
CC(C)C1N=C2c3ccccc3N=C(SCC(=O)c3ccc(O)c(O)c3)N2C1=O (stereo not given) | 11.7 µM (active) | –
Cc1ccc(NC(=O)NC(=O)c2ccccc2)cc1F | inactive | –
CC(C)N(Cc1nnc(-c2ccc(Cl)cc2)o1)C(=O)C1=COCCO1 | inactive | –
COc1ccc(NC(=O)CSc2nnc(Cc3ccccc3)c(=O)n2N)cc1 | inactive | –
Cc1ccc(C(CC(=O)O)Nc2nc(N3CCCCC3)nc(N3CCCCC3)n2)cc1 (stereo not given) | inactive | –
CCOC(=O)c1cc(Sc2ccccc2N)cc(C(=O)OCC)n1 | 0.147 µM (active) | –
Cn1c(Nc2ccccc2)cc(=O)n(C)c1=O | inactive | –
OC(Cn1c2ccccc2c2ccccc21)C[n+]1ccccc1 (stereo not given) | 7.38 µM (active) | –
Cc1ccc(NC(=O)COc2ccc(-n3ccnc3)cc2)cc1Cl | 9.28 µM (active) | –
COc1ccc(Nc2nc(NCc3ccco3)nc(N/N=C/c3ccccc3Cl)n2)cc1 | 10.4 µM (active) | –
COc1cc(OC)c(S(=O)(=O)Nc2ccccc2C(=O)O)cc1S(=O)(=O)Nc1ccccc1C(=O)O | inactive | –
CC(C)(C)NC(=O)NC(=O)COC(=O)Cc1ccc(Cl)cc1Cl | inactive | –
CCCSc1nc(NCc2ccco2)c2c3c(sc2n1)COC(C)(CC)C3 (stereo not given) | 9.28 µM (active) | –
Cc1cc(Nc2ccc(N3CCOCC3)cc2)c2cccc(C)c2n1 | 4.15 µM (active) | –
CC(=O)C1=C(C)NC(=O)NC1c1ccc2c(c1)OCO2 (stereo not given) | inactive | –
CCOC(=O)N1CCN(C(=O)c2cn(C)c3ccc(S(=O)(=O)N(CC)CC)cc3c2=O)CC1 | inactive | –
Fc1ccc2[nH]c3c(N4CCN(Cc5ccc6c(c5)OCO6)CC4)ncnc3c2c1 | 5.22 µM (active) | –
CN(C(=O)COC(=O)CNC(=O)C12CC3CC(CC(C3)C1)C2)c1ccccc1 | inactive | –
COc1cc(C(CCN2CCN(c3ccccc3)CC2)c2c(OC)cc(OC)c3ccc(=O)oc23)cc(OC)c1OC (stereo not given) | 13.1 µM (active) | –
O=C(N/N=C/c1ccc([N+](=O)[O-])o1)c1cccc(S(=O)(=O)N2CCOCC2)c1 | 3.7 µM (active) | –
Cc1cc(NC(=O)c2cc(-c3cccs3)on2)nn1Cc1ccc(Cl)cc1 | 10.4 µM (active) | –
